The values below come from publication PMC5540273 (PLoS ONE, 2017).

What all share (details): concentration: 1 μM,replicates: in singlicate; n = 1
Test [1] has as its system ZAK.
Test [2] concerns ZAP70.
In test [3] the test system is T1, p38-alpha.
T1 construct: gene MAPK14

Test [4] has as its system T2, p38-beta.
T2 construct: gene MAPK11

Test [5] has as its system p38-delta.
Test [6] relates to T3, p38-gamma.
T3 construct: gene MAPK12
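Note: KINOMEscan kinase panel screen.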

For `C[C@@H]1CNc2c(sc3ccc4nc(-c5ccncc5)ccc4c23)C(=O)N1`, the “%Inh” value in test [1] was 0%; in test [2] it was 0%; in test [3] it was 0%; in test [4], 8%; in test [5] it was 11%; in test [6], 16%.
Regarding `Cl.Nc1n[nH]c2cc(-c3ccccn3)ccc12` [GSK2189892], the “%Inh” value in test [1] is 14%; in test [2], 0%; in test [3] it was 0%; in test [4] it was 0%; in test [5] it was 22%; in test [6], 4%.
With `O=C(Nc1cccc(Oc2ccc3nccn3n2)c1)Nc1cccc(C(F)(F)F)c1`, the “%Inh” value was determined as 97.8% in test [1]; 3% in test [2]; 17% in test [3]; 12% in test [4]; 0% in test [5]; 19% in test [6].
With `NC(=O)c1ccc(-c2cc3ncnc(SCC(=O)O)c3s2)cc1`, the “%Inh” value in test [1] worked out at 0%; in test [2], 0%; in test [3], 0%; in test [4] it was 2%; in test [5], 24%; in test [6], 0%.
Regarding `C[C@@H]1CCN(C(=O)N2CCCC2)C[C@@H]1N(C)c1ncnc2[nH]ccc12`, the “%Inh” value in test [1] was determined as 12%; in test [2], 0%; in test [3] it was 5%; in test [4], 2%; in test [5], 25%; in test [6], 10%.
In the case of `CC(=O)c1c(-c2ccncc2)[nH]c(-c2ccncc2)c1C` [GW493036], the “%Inh” value in test [1] worked out at 34%; in test [2], 48%; in test [3], 34%; in test [4] it was 0%; in test [5], 49%; in test [6], 19%.
As to `COC(=O)c1cccc(NC(=O)NC2CCN(c3ccnc(NCc4ccc(F)cc4)n3)CC2)c1` [GSK1379860], the “%Inh” value stood at 0% in test [1]; 0% in test [2]; 0% in test [3]; 0% in test [4]; 34% in test [5]; 0% in test [6].
`COC(=O)Nc1nc2cc(Oc3ccc(NC(=O)Nc4cc(C(F)(F)F)ccc4Cl)cc3)ccc2[nH]1.Cl` [GW697465]: the “%Inh” value is reported as 98.4% in test [1]; 0% in test [2]; 83% in test [3]; 45% in test [4]; 48% in test [5]; 0% in test [6].
As for `C[C@@H](Oc1cc(-n2cnc3cc(-c4cnn(C)c4)ccc32)sc1C(N)=O)c1ccccc1Cl` [GSK580432], the “%Inh” value in test [1] was 6%; in test [2] it was 0%; in test [3], 0%; in test [4] it was 0%; in test [5] it was 0%; in test [6], 0%.
With `Cc1ccc(CC(=O)N2CCc3cc(-c4cn(C)c5ncnc(N)c45)ccc32)cc1` [GSK2634758], the “%Inh” value in test [1] is 21%; in test [2], 0%; in test [3] it was 0%; in test [4] it was 0%; in test [5] it was 8%; in test [6] it was 0%.
Regarding `COc1cc(Nc2nccc(N3CCC(NC(=O)c4cccc(C#N)c4)C3)n2)cc(OC)c1OC` (stereo not drawn) [GSK1379751], the “%Inh” value worked out at 0% in test [1]; 45% in test [2]; 23% in test [3]; 0% in test [4]; 22% in test [5]; 0% in test [6].
For the compound `CC(=O)Nc1ccc(-c2cc3ncnc(SCC(=O)O)c3s2)cc1`, the “%Inh” value is 40% in test [1]; 2% in test [2]; 12% in test [3]; 1% in test [4]; 29% in test [5]; 0% in test [6].
Consider `O=c1[nH]cc(-c2ccc(O)cc2)c2sc(-c3ccncc3)cc12` [GSK1033723], for which the “%Inh” value in test [1] was 1%; in test [2], 0%; in test [3] it was 0%; in test [4], 0%; in test [5], 0%; in test [6] it was 26%.
With `Cn1ccc2ncnc(Oc3ccc(NC(=O)Nc4cccc(C(F)(F)F)c4)c(Cl)c3)c21`, the “%Inh” value in test [1] was determined as 14%; in test [2] it was 0%; in test [3], 0%; in test [4], 44%; in test [5] it was 35%; in test [6] it was 10%.
Regarding `C[C@@H](Oc1cc(-n2cnc3cc(-c4ccncc4)ccc32)sc1C(N)=O)c1ccccc1Cl` [GSK479719], the “%Inh” value in test [1] was 0%; in test [2], 15%; in test [3], 71%; in test [4] it was 0%; in test [5], 14%; in test [6] it was 0%.
For `OCCn1cc(-c2cnc3nnn(Cc4ccc5ncccc5c4)c3n2)cn1`, the “%Inh” value in test [1] amounted to 0%; in test [2] it was 0%; in test [3], 0%; in test [4], 20%; in test [5], 0%; in test [6], 0%.
`CN(c1cccc(CNc2nc(Nc3ccc4c(c3)CC(=O)N4)ncc2C(F)(F)F)c1)S(C)(=O)=O`: the “%Inh” value came to 0% in test [1]; 0% in test [2]; 0% in test [3]; 0% in test [4]; 11% in test [5]; 9% in test [6].
Consider `NC(=O)Nc1sc(-c2ccc(F)cc2)cc1C(N)=O` [GW789449], for which the “%Inh” value came to 21% in test [1]; 5% in test [2]; 6% in test [3]; 0% in test [4]; 0% in test [5]; 16% in test [6].
For `CC(C(=O)NC1CCN(c2ccnc(Nc3ccc(F)cc3)n2)C1)c1ccc(Cl)cc1` (stereo not drawn) [GSK1379713], the “%Inh” value in test [1] is given as 5%; in test [2] it was 0%; in test [3] it was 8%; in test [4], 0%; in test [5] it was 5%; in test [6], 0%.
For the compound `CNC(=O)c1ccccc1Nc1nc(Nc2cccc(CS(C)(=O)=O)c2)ncc1C.O=CO` [GSK1520489], the “%Inh” value is given as 0% in test [1]; 0% in test [2]; 0% in test [3]; 0% in test [4]; 2% in test [5]; 0% in test [6].
`CSc1nccc(-c2c(-c3ccc(F)cc3)ncn2CCCN2CCOCC2)n1.Cl` [SB-217146]: the “%Inh” value was 0% in test [1]; 8% in test [2]; 67% in test [3]; 0% in test [4]; 0% in test [5]; 2% in test [6].
As to `Cn1cc(-c2cccc3c(N)c(C(N)=O)nnc23)cn1`, the “%Inh” value in test [1] is reported as 0%; in test [2], 9%; in test [3] it was 2%; in test [4] it was 16%; in test [5], 6%; in test [6], 27%.
As for `CC(C)c1nc(-c2cccc(NS(=O)(=O)c3ccccc3)c2)c(-c2ccnc(Nc3ccc4c(c3)CN(C)CC4)n2)s1` [GSK1649598], the “%Inh” value in test [1] turned out to be 98.6%; in test [2], 7%; in test [3], 91.5%; in test [4] it was 35%; in test [5], 48%; in test [6], 7%.
In the case of `Cc1ccc2c(-c3ccnc(Nc4ccc(C(F)(F)F)cc4)n3)cnn2n1` [GW819776], the “%Inh” value in test [1] was 0%; in test [2], 15%; in test [3], 0%; in test [4], 0%; in test [5], 0%; in test [6] it was 44%.
As to `Cc1cccc2c(-c3ccncc3)c(-c3ccc(F)cc3)nn12.Cl` [GW461487], the “%Inh” value in test [1] turned out to be 0%; in test [2], 5%; in test [3], 98.3%; in test [4], 22%; in test [5] it was 39%; in test [6], 17%.
`CS(=O)(=O)Nc1ccc(-c2ccnc3[nH]ccc23)cc1` [GSK993273]: the “%Inh” value in test [1] is given as 13%; in test [2] it was 0%; in test [3], 0%; in test [4] it was 0%; in test [5], 48%; in test [6], 41%.
As to `Cc1nnc(-c2ccc3occ(-c4ccc(S(C)=O)cc4)c3n2)o1` (stereo not drawn), the “%Inh” value in test [1], in test [2], in test [3], in test [4], in test [5] and in test [6] was 0% each time.
Regarding `CC(=O)Nc1nc2cnc(Nc3cc(NC(=O)c4cccc(CC(C)(C)C#N)c4)ccc3C)nc2s1`, the “%Inh” value in test [1] is recorded as 0%; in test [2], 5%; in test [3], 100%; in test [4], 100%; in test [5], 43%; in test [6] it was 74%.
Turning to `CN1CCN(CCNc2nc3cc(Oc4ccc(NC(=O)Nc5cc(C(F)(F)F)ccc5F)cc4)ccc3[nH]2)CC1.Cl.Cl` [GW768504], the “%Inh” value was found to be 2% in test [1]; 12% in test [2]; 0% in test [3]; 7% in test [4]; 0% in test [5]; 27% in test [6].
For the compound `N#Cc1cccc(C(=O)NC2CCN(c3ccnc(Nc4ccc(F)cc4)n3)C2)c1` (stereo not drawn) [GSK1379708], the “%Inh” value is 0% in test [1]; 0% in test [2]; 35% in test [3]; 0% in test [4]; 38% in test [5]; 0% in test [6].
Consider `CCNCC(Cc1ccccc1)NC(=O)c1cc(Br)c(-c2ccnc3[nH]ccc23)s1.Cl.Cl` (stereo not drawn) [GSK1383280], for which the “%Inh” value in test [1] is recorded as 15%; in test [2], 0%; in test [3], 11%; in test [4], 0%; in test [5], 53%; in test [6], 0%.
Turning to `CN1CCN(CCCNc2nccc(-c3c(-c4ccc(F)cc4)nn4cc(C(N)=O)ccc34)n2)CC1` [GW622475], the “%Inh” value was determined as 31% in test [1]; 0% in test [2]; 99.9% in test [3]; 79% in test [4]; 26% in test [5]; 13% in test [6].
For `COc1cc2c(Nc3ccc(NC(=O)c4ccccc4)cc3)ncnc2cc1OCCCN1CCOCC1` [GSK301329], the “%Inh” value is reported as 8% in test [1]; 0% in test [2]; 0% in test [3]; 0% in test [4]; 11% in test [5]; 0% in test [6].
Consider `CCn1c(-c2nonc2N)nc2cncc(Br)c21` [SB-738004], for which the “%Inh” value in test [1] stood at 15%; in test [2], 9%; in test [3] it was 6%; in test [4] it was 0%; in test [5], 0%; in test [6], 7%.
Take `FC(F)(F)c1cc(Br)cc(Nc2nccc(-c3cnn4ncccc34)n2)c1` [GW810578]: the “%Inh” value in test [1] is reported as 16%; in test [2], 0%; in test [3], 0%; in test [4], 0%; in test [5], 0%; in test [6], 41%.
With `CCCC(=O)Nc1n[nH]c2ncccc12` [SB-601436], the “%Inh” value amounted to 20% in test [1]; 0% in test [2]; 0% in test [3]; 0% in test [4]; 0% in test [5]; 13% in test [6].
Regarding `O=C(Nc1ccc(Oc2ccc3nc(NC(=O)C4CC4)cn3n2)c(F)c1)c1cccn(-c2ccccc2)c1=O`, the “%Inh” value was found to be 77% in test [1]; 0% in test [2]; 4% in test [3]; 9% in test [4]; 0% in test [5]; 87% in test [6].
For `Cn1ccc2ncnc(Oc3ccc(NC(=O)Nc4cc(C(C)(C)C)on4)c(Cl)c3)c21`, the “%Inh” value in test [1] is reported as 87%; in test [2], 0%; in test [3] it was 97.2%; in test [4] it was 78%; in test [5], 36%; in test [6] it was 56%.
For the compound `O=C(NCC1CC1)c1ccc(-c2cc(C(=O)NC3CC3)ccc2F)cc1` [GW810445], the “%Inh” value was determined as 0% in test [1]; 0% in test [2]; 55% in test [3]; 0% in test [4]; 0% in test [5]; 29% in test [6].
Take `COc1ccc(Nc2nccc(N3CCC(NC(=O)c4cccc(C#N)c4)C3)n2)cc1` (stereo not drawn) [GSK1379730]: the “%Inh” value is recorded as 26% in test [1]; 0% in test [2]; 5% in test [3]; 0% in test [4]; 38% in test [5]; 0% in test [6].
For the compound `Cn1ccc2ncnc(Oc3ccc(NC(=O)Nc4cccc(C(F)(F)F)c4)c(F)c3)c21`, the “%Inh” value in test [1] was determined as 18%; in test [2], 1%; in test [3], 12%; in test [4], 20%; in test [5] it was 0%; in test [6] it was 62%.
